Assay results from PubChem BioAssay (Tox21).
Several values for one entry are separate records, joined by “and”; a condition that tells them apart may be missing. Equal values may be shown once. Inconclusive results are not listed. Entries that show only a call come without a potency. Where a structure was tested more than once in an assay, its records may differ in their call. Activity calls are given as the source filed them. Unless noted, calls follow the shape of the dose curve; as a rule, active = well fitted curve in the direction sought with a large enough effect in the repeat runs; inconclusive = weak or mixed curves; inactive = no such curve, though single readings can be large; an effect the other way counts as inactive or inconclusive.

Tests used:
[1] = qHTS assay to identify small molecule antagonists of the glucocorticoid receptor (GR) signaling pathway - cell viability counter screen (AID 720693); also: nearly all actives have a fitted effect of over 55% in size
[2] = qHTS assay for identifying genotoxic compounds that show differential cytotoxicity against isogenic chicken DT40 cell lines with known DNA damage response pathways - wild type cell line (AID 743012); also: nearly all actives have a fitted effect of over 60% in size; also: potency is read from the fitted curve at half-maximal effect
Summary of the method: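 Quantitative HTS on parental DT40 cells: 40 h compound treatment at 37 C/5% CO2, with viability then determined by CellTiter-Glo luminescence. Values serve as the DNA repair-proficient reference for differential cytotoxicity.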

[3] = qHTS assay for identifying genotoxic compounds that show differential cytotoxicity against isogenic chicken DT40 cell lines with known DNA damage response pathways - Rev3 mutant cell line (AID 743014); also: nearly all actives have a fitted effect of over 55% in size; also: potency is read from the fitted curve at half-maximal effect
[4] = qHTS assay for identifying genotoxic compounds that show differential cytotoxicity against isogenic chicken DT40 cell lines with known DNA damage response pathways - Rad54/Ku70 mutant cell line (AID 743015); also: nearly all actives have a fitted effect of over 60% in size; also: potency is read from the fitted curve at half-maximal effect
[5] = qHTS assay to identify small molecule antagonists of the androgen receptor (AR) signaling pathway - cell viability counter screen (AID 743033; also: nearly all actives have a fitted effect of over 45% in size)
[6] = qHTS assay to identify small molecule antagonists of the androgen receptor (AR) signaling pathway using the MDA cell line - cell viability counter screen (AID 743041; also: nearly all actives have a fitted effect of over 45% in size)
Summary of the method: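 Cells were plated at 3,000 per well and left 5 h. Compounds in DMSO were then pinned in, followed by R1881. After 16 h at 37C, CellTiter-Fluor fluorescence gave viability.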

[7] = qHTS assay to identify small molecule antagonists of the thyroid receptor (TR) signaling pathway - cell viability counter screen (AID 743064); also: nearly all actives have a fitted effect of over 50% in size
Summary of the method: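 GH3.TRE-Luc rat pituitary cells dosed after 4 hr plating, co-stimulated with T3 at 1 nM final, incubated 23.5 h at 37 C. Viability measured in the same wells by CellTiter-Fluor fluorescence after 30 min further at 37 C.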

[8] = qHTS assay to identify small molecule antagonists of the thyroid receptor (TR) signaling pathway (AID 743065); also: nearly all actives have a fitted effect of over 55% in size; also: potency is read from the fitted curve at half-maximal effect
Summary of the method: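 Antagonism measured as loss of luciferase signal in GH3 cells stably carrying a TRE-luciferase reporter, co-treated with compound and T3 (1 nM final) for 23.5 h at 37 C. Viability was read in the same well by CellTiter-Fluor.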

[9] = tested on: thyroid hormone receptor (rat, GH3 cells); test: qHTS assay to identify small molecule agonists of the thyroid receptor (TR) signaling pathway (AID 743066; calls by dose curve)
[10] = qHTS assay to identify small molecule antagonists of the estrogen receptor alpha (ER-alpha) signaling pathway - cell viability counter screen (AID 743074; calls by dose curve;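 also: HEK293 cells carrying ER-alpha-UAS-bla reporter stimulated with 17beta-estradiol; nearly all actives have a fitted effect of over 45% in size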)
[11] = qHTS assay to identify small molecule antagonists of the estrogen receptor alpha (ER-alpha) signaling pathway using the BG1 cell line - cell viability counter screen (AID 743081);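 also: compound given together with 17beta-estradiol as the ER stimulus; nearly all actives have a fitted effect of over 45% in size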
[12] = target: Aromatase (Homo sapiens) (UniProt P11511); test: qHTS assay to identify aromatase inhibitors (AID 743083); also: nearly all actives have a fitted effect of over 55% in size
[13] = target: Androgen receptor (Homo sapiens) (UniProt P10275); test: qHTS assay to identify small molecule agonists of the androgen receptor (AR) signaling pathway (AID 743036; active = well fitted activation curve with a large enough effect in the signal ratio in the repeat runs, with a control signal flat, not every such curve was filed as active; the % refers to the signal ratio)
Summary of the method: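 AR-UAS-bla HEK293 cells, plated 4 h before dosing, were treated with compound for 16 h at 37C. beta-Lactamase reporter read after 2 h with LiveBLAzer B/G FRET substrate at room temperature.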

[14] = target: Androgen receptor (Homo sapiens) (UniProt P10275); test: qHTS assay to identify small molecule agonists of the androgen receptor (AR) signaling pathway using the MDA cell line (AID 743040; also: nearly all actives have a fitted effect of over 20% in size); settings: MDA-kb2 AR-luc cells, MMTV luciferase, 16 h, stronger effect = higher value
Summary of the method: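 Cells plated, 5 h at 37C/0% CO2; compound or DMSO pinned; 16 h at 37C; ONE-Glo added; luminescence measured after 30 min at room temperature. Reporter line: MDA-kb2 with MMTV-luciferase responsive to AR and GR.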

[15] = target: Androgen receptor (Homo sapiens) (UniProt P10275); test: qHTS assay to identify small molecule antagonists of the androgen receptor (AR) signaling pathway using the MDA cell line (AID 743042; also: nearly all actives have a fitted effect of over 55% in size; also: potency is read from the fitted curve at half-maximal effect)
Summary of the method: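 Antagonist mode: compounds plus R1881 agonist added to MDA-kb2 AR-luc cells, incubated 16 h at 37C. Luciferase reporter luminescence quantified, with multiplexed CellTiter-Fluor readout for cell viability.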

[16] = target: Estrogen receptor (Homo sapiens) (UniProt P03372); test: qHTS assay to identify small molecule antagonists of the estrogen receptor alpha (ER-alpha) signaling pathway (AID 743069; active = well fitted curve in the direction sought with a large enough effect in the signal ratio in the repeat runs, not every such curve was filed as active; the % refers to the signal ratio)
Summary of the method: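 ER-alpha-UAS-bla GripTite HEK293 line; 2% charcoal-stripped FBS overnight; plated, 4 hr 37C/5% CO2; cpd in DMSO + 17beta-estradiol, 18 hr 37C; LiveBLAzer B/G FRET substrate 2 hr RT; fluorescence intensity.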

[17] = target: Estrogen receptor (Homo sapiens) (UniProt P03372); test: qHTS assay to identify small molecule agonists of the estrogen receptor alpha (ER-alpha) signaling pathway (AID 743075; calls by dose curve;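 also: HEK293 GripTite cells with ER-alpha and UAS-driven beta-lactamase reporter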)
[18] = target: Estrogen receptor (Homo sapiens) (UniProt P03372); test: qHTS assay to identify small molecule agonists of the estrogen receptor alpha (ER-alpha) signaling pathway using the BG1 cell line (AID 743079); settings: BG1Luc4E2 cells, ERE-luciferase agonist, 22 h; activation: at 70.3 µM (top of the series) unless noted; also: nearly all actives have a fitted effect of over 20% in size; also: potency is read from the fitted curve at half-maximal effect
[19] = qHTS assay to identify small molecule antagonists of the estrogen receptor alpha (ER-alpha) signaling pathway using the BG1 cell line (AID 743080; calls by dose curve;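 also: BG1 cells stimulated with 17beta-estradiol alongside compound; nearly all actives have a fitted effect of over 25% in size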)
Summary of the method: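 Endogenous full-length ER-alpha in BG1-Luc-4E2 cells drives a stably integrated 4×ERE luciferase gene; compounds were tested against 17beta-estradiol over 21.5 h, with luminescence and multiplexed viability fluorescence recorded.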

[20] = target: Androgen receptor (Homo sapiens) (UniProt P10275); test: qHTS assay to identify small molecule antagonists of the androgen receptor (AR) signaling pathway (AID 743035; active = well fitted inhibition curve with a large enough effect in the signal ratio in the repeat runs, not every such curve was filed as active; the % refers to the signal ratio; also: potency is read from the fitted curve at half-maximal effect)
Summary of the method: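 Cell line: GeneBLAzer AR-UAS-bla GripTite (HEK293). Stimulus: R1881 added after compound. Exposure: 16 h, 37C, 5% CO2. Readout: LiveBLAzer B/G FRET fluorescence after 2 h at room temperature.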

Chain of Estrogen receptor (Homo sapiens) (P03372 whole entry, looked up): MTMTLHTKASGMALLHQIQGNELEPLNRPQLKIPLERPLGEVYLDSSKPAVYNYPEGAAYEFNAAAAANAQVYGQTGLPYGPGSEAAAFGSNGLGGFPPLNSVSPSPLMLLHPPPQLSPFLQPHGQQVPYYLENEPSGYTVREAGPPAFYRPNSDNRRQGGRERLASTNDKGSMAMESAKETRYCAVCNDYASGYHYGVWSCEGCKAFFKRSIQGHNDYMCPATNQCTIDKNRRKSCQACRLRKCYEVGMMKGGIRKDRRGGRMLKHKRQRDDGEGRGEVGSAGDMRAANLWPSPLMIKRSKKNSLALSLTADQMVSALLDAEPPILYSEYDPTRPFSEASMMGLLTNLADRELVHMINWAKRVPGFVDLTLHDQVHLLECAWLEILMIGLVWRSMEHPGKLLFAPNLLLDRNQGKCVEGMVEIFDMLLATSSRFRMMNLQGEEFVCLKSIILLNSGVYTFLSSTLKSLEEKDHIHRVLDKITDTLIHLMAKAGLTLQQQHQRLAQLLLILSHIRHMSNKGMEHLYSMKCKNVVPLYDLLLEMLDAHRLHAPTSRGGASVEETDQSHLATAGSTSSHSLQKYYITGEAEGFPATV
Chain of Androgen receptor (Homo sapiens) (P10275 whole entry, looked up): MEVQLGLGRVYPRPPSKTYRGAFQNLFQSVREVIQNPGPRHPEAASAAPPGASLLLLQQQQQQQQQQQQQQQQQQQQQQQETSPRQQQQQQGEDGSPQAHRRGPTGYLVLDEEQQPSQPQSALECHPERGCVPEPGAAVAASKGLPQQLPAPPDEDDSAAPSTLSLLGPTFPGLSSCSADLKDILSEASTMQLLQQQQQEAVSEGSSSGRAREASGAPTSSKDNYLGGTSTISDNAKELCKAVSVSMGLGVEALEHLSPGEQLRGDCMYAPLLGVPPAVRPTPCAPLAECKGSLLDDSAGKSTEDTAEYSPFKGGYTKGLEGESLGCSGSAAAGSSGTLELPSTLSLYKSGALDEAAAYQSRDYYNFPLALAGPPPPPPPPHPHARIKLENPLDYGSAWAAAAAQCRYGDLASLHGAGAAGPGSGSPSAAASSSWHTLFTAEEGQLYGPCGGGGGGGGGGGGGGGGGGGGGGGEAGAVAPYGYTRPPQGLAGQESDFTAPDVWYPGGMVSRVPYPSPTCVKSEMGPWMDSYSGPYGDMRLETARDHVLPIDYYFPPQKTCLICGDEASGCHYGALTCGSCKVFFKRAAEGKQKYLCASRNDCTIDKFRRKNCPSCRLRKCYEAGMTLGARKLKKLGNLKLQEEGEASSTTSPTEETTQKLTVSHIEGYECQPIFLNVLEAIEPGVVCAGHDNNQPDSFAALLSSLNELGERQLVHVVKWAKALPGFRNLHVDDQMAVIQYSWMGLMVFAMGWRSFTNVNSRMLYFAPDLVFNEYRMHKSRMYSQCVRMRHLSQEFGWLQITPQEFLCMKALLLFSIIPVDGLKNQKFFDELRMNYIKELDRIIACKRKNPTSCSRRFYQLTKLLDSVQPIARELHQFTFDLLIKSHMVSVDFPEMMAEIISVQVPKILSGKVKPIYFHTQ
Chain of Aromatase (Homo sapiens) (P11511 whole entry, looked up): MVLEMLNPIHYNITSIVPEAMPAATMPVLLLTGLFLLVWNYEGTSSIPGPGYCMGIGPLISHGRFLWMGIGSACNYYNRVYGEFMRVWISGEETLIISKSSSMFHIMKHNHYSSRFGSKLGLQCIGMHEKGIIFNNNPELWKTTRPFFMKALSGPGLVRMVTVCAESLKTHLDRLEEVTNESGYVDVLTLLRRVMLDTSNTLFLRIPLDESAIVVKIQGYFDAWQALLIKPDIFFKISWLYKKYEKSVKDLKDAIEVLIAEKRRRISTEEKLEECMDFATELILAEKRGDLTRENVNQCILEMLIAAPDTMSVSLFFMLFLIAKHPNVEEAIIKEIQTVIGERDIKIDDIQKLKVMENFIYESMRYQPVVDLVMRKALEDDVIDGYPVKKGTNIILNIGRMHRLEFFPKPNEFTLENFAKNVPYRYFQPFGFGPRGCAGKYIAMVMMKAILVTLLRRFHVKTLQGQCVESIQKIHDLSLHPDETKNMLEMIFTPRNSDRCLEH

Question: With `Nc1ncn[nH]1` as the molecule, how does the Potency [1] read?
Answer: inactive

Question: And the Potency [2]?
Answer: inactive

Question: And the Potency [3]?
Answer: inactive

Question: And the Potency [4]?
Answer: inactive

Question: What about the Potency [5] of the same molecule?
Answer: inactive

Question: And the Potency [6]?
Answer: inactive

Question: And the Potency [7]?
Answer: inactive

Question: What about the Potency [8] of the same molecule?
Answer: inactive

Question: And the Potency [9]?
Answer: inactive

Question: What about the Potency [10] of the same molecule?
Answer: inactive

Question: And the Potency [11]?
Answer: inactive

Question: What about the Potency [12] of the same molecule?
Answer: inactive

Question: Which Potency [1] does the source give for `CC1=C(C(=O)Nc2ccccc2)SCCO1` here?
Answer: inactive

Question: And the Potency [2]?
Answer: 62.1 µM (active) and 17.2 µM (active)

Question: And the Potency [3]?
Answer: 24.7 µM (active) and 12.2 µM (active)

Question: And the Potency [4]?
Answer: 62.1 µM (active) and 19.3 µM (active)

Question: What about the Potency [5] of the same molecule?
Answer: inactive

Question: And the Potency [13]?
Answer: inactive

Question: What about the activity change ([14]; at 70.3 µM (top of the series)) of the same molecule?
Answer: 4% (inactive)

Question: What about the activity change ([14]; at 95 µM (top of the series)) of the same molecule?
Answer: 0.0315% (inactive)

Question: What about the Potency [6] of the same molecule?
Answer: inactive

Question: What about the Potency [15] of the same molecule?
Answer: inactive

Question: And the Potency [7]?
Answer: inactive

Question: And the Potency [8]?
Answer: inactive

Question: And the Potency [9]?
Answer: inactive

Question: What about the Potency [16] of the same molecule?
Answer: inactive

Question: And the Potency [10]?
Answer: inactive

Question: What about the Potency [17] of the same molecule?
Answer: inactive

Question: And the Potency [18]?
Answer: 31.1 µM (active) and 27.3 µM (active)

Question: And the Potency [11]?
Answer: inactive

Question: What about the Potency [12] of the same molecule?
Answer: inactive

Question: What does the source list for `Clc1ccc(C(Cl)(Cl)Cl)cc1`?
Answer: Potency [1]: inactive; Potency [2]: inactive; Potency [3]: inactive; Potency [4]: inactive; Potency [5]: inactive; Potency [6]: inactive; Potency [7]: inactive; Potency [8]: inactive; Potency [9]: inactive; Potency [10]: inactive; Potency [17]: inactive; Potency [18]: inactive and 30.6 µM (active); Potency [19]: inactive; Potency [11]: inactive; Potency [12]: inactive

Question: With `O=NN1CCOCC1` as the molecule, how does the Potency [1] read?
Answer: inactive

Question: And the Potency [2]?
Answer: inactive

Question: And the Potency [3]?
Answer: inactive

Question: And the Potency [4]?
Answer: inactive

Question: What about the Potency [5] of the same molecule?
Answer: inactive

Question: And the Potency [6]?
Answer: inactive

Question: What about the Potency [7] of the same molecule?
Answer: inactive

Question: What about the Potency [8] of the same molecule?
Answer: inactive

Question: What about the Potency [9] of the same molecule?
Answer: inactive

Question: And the Potency [10]?
Answer: inactive

Question: And the Potency [17]?
Answer: inactive

Question: What about the Potency [18] of the same molecule?
Answer: inactive

Question: And the Potency [19]?
Answer: inactive

Question: What about the Potency [11] of the same molecule?
Answer: inactive

Question: What about the Potency [12] of the same molecule?
Answer: inactive

Question: For `CC(C)(c1ccc(OCC2CO2)cc1)c1ccc(OCC2CO2)cc1` (stereo not drawn), which Potency [1] is on record?
Answer: inactive

Question: And the Potency [2]?
Answer: 24.3 µM (active)

Question: And the Potency [3]?
Answer: 2.47 µM (active) and 3.06 µM (active)

Question: What about the Potency [4] of the same molecule?
Answer: 55.2 µM (active) and 27.3 µM (active)

Question: What about the Potency [5] of the same molecule?
Answer: inactive

Question: What about the Potency [20] of the same molecule?
Answer: inactive

Question: And the Potency [13]?
Answer: inactive

Question: And the activity change ([14]; at 70.3 µM (top of the series))?
Answer: -0.897% (inactive)

Question: And the activity change ([14]; at 95 µM (top of the series))?
Answer: -0.522% (inactive)

Question: And the Potency [6]?
Answer: inactive

Question: What about the Potency [15] of the same molecule?
Answer: inactive

Question: What about the Potency [8] of the same molecule?
Answer: 55.2 µM (active) and 54.5 µM (active)

Question: And the Potency [9]?
Answer: inactive

Question: And the Potency [16]?
Answer: inactive

Question: What about the Potency [10] of the same molecule?
Answer: inactive

Question: What about the Potency [17] of the same molecule?
Answer: inactive

Question: And the Potency [18]?
Answer: inactive

Question: What about the Potency [19] of the same molecule?
Answer: inactive

Question: And the Potency [11]?
Answer: inactive

Question: And the Potency [12]?
Answer: inactive

Question: Which results are given for `CCC(=O)Nc1ccc(Cl)c(Cl)c1`?
Answer: Potency [1]: inactive; Potency [2]: inactive; Potency [3]: inactive; Potency [4]: inactive; Potency [5]: inactive; Potency [20]: 22.3 µM (active) and 24.5 µM (active); Potency [13]: inactive; activity change ([14]; at 70.3 µM (top of the series)): -3.69% (inactive); activity change ([14]; at 95 µM (top of the series)): -4.49% (inactive); Potency [6]: inactive; Potency [15]: 48.6 µM (active); Potency [7]: inactive; Potency [8]: 49.5 µM (active); Potency [9]: inactive; Potency [10]: inactive; Potency [11]: inactive; Potency [12]: inactive
